Pf growth 96h = inhibits malaria parasite growth, 96 h | P. falciparum luciferase reporter growth, 96 h | Potency, µM (titrated, usually from 28.7 µM), most hits filed as inhibitors | 320,000 tested, 6.9% active | AID 504834; active means well fitted inhibition curve with a large enough effect; inconclusive means small, poorly fitted or top-dose-only effect, or another doubt; inactive means no such curve, though single readings can be large or run the other way
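Readout is luminescence from an integrated firefly luciferase in P. falciparum. Red cells, 2% hematocrit and 0.05% parasitemia final, were cultured with compound through two parasite generations (96 hours) at 37 C, 5% CO2.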
NS1 function inh = blocks influenza NS1 protein function; 270,000 tested, 0.4% active; Potency, µM (doses to about 46.1 µM); further: actives are rising curves; nearly all actives have a fitted effect of over 50% in size
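Read-out: OD600 growth recovery of NS1-expressing budding yeast. Cells grown overnight at 30C in -URA glucose medium, washed, resuspended and diluted 1:100 in 2% galactose assay medium, pH 6.0. Same strain lacking NS1 served as positive control.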
SARS PLpro yeast = inhibitors of SARS-CoV papain-like protease in yeast; S. cerevisiae expressing SARS-CoV PLpro, growth rescue; Potency, µM (titrated, usually from 32.9 µM), usual class: activators; 330,000 tested, 0.19% active; AID 485353; further: nearly all actives have a fitted effect of over 55% in size
Shiga inhibitor = inhibitors of Shiga toxin in Vero cells. Vero cells, Shiga toxin protein synthesis inhibition reporter. inhibition, % at 38.7 µM. 290,000 tested, 9.2% active; in the data active means inhibition mostly above about 28%, no sharp cut-off; inactive means mostly below about 43%
CHX counter = affects cycloheximide protein synthesis inhibition readout, counter-screen; cell reporter, cycloheximide protein synthesis inhibition counterscreen; 300,000 tested, 12% active; AID 2314; max response, %; in the data active means max response mostly above about 13%, no sharp cut-off; inactive means mostly below about 14%; further: read at 38.3 µM for the half of the compounds with a filed dose
Pf growth 48h = P. falciparum growth inhibition at 48 hours (one generation) | P. falciparum luciferase growth in erythrocytes, 48 h | Potency, µM (series often up to 28.7 µM), usual class: inhibitors | 310,000 tested, 5.9% active; active means well fitted inhibition curve with a large enough effect; inconclusive means small, poorly fitted or top-dose-only effect, or another doubt; inactive means no such curve, though single readings can be large or run the other way
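Parasite viability was followed by luminescence of a genomically integrated firefly luciferase. Cultures held 0.1% parasitemia at 2% hematocrit (final), incubated under 5% CO2 at 37 C.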
A number is an active result; [ ] = dose if it differs, or a comment. Most compounds without a hit are left out; they make up all but 21% or so of the library. Unless noted, the call rests on the fitted dose curve.

Screening COc1ccc(CCNC(=O)c2nnc(Cc3ccc(Cl)cc3)o2)cc1OC returned Pf growth 96h inactive, NS1 function inh inactive, SARS PLpro yeast inactive, Shiga inhibitor inactive and CHX counter inactive.
For CN(C)Cc1c[nH]c2nc[nH]c(=O)c12 the results were NS1 function inh inactive.
For COc1ccc(C(=O)N2CCN(Cc3ccccn3)CC2)cc1 the results were Pf growth 96h inactive, NS1 function inh inactive, SARS PLpro yeast inactive, Shiga inhibitor inactive, CHX counter inactive and Pf growth 48h inactive.
Cc1ccc(C(=O)OC(C)C(=O)Nc2ccc3c(c2)OCO3)c(O)c1 (stereo not drawn) was read as Pf growth 96h inactive, SARS PLpro yeast inactive and Pf growth 48h inactive.
O=C(COC(=O)c1ccccc1NC(=O)c1ccco1)NCC1CCCCC1 was read as Pf growth 96h inconclusive, NS1 function inh inactive, SARS PLpro yeast inactive, Shiga inhibitor inactive and CHX counter inactive.
C=C[C@@H](C)N(Cc1ccc(OC)cc1)S(=O)(=O)N(Cc1ccccc1)[C@H](C=C)C(C)C was read as Pf growth 96h inconclusive, SARS PLpro yeast inactive and Pf growth 48h 3.3µM.
Cc1nonc1OC(C)CNc1ccc([N+](=O)[O-])cc1 (stereo not drawn) was read as Pf growth 96h inactive, NS1 function inh inactive, SARS PLpro yeast inactive, Shiga inhibitor inactive, CHX counter inactive and Pf growth 48h 3.7µM.
O=C(CSc1nc2ccccc2o1)c1ccccc1 was read as Pf growth 96h inactive, NS1 function inh inactive, SARS PLpro yeast inactive, Shiga inhibitor active, CHX counter 46.6 and Pf growth 48h inactive.
`Cc1ccc(Cl)cc1NC(=S)N1CCC(c2ccccc2)C1` (stereo not drawn) gave Pf growth 96h inconclusive, NS1 function inh inactive, SARS PLpro yeast inactive, Shiga inhibitor inactive, CHX counter 26.2 and Pf growth 48h 11.7µM.
Screening CCOc1cccc(/C=C/c2ccc3cccc(O)c3n2)c1O returned Pf growth 96h 8.3µM, NS1 function inh inactive, SARS PLpro yeast inactive, Shiga inhibitor 139, CHX counter 27 and Pf growth 48h inactive[0.00184 µM].
CCCc1ccc2oc(C(=O)NCCc3nc(C(=O)OCC)cs3)c(C)c2c1 was read as Pf growth 96h inactive, NS1 function inh inactive, SARS PLpro yeast inactive, Shiga inhibitor 50.2, CHX counter 32.4 and Pf growth 48h inactive.
For N#Cc1cc(S(=O)(=O)c2ccc(F)cc2)c(N)[nH]c1=O the results were Pf growth 96h inconclusive, NS1 function inh inactive, SARS PLpro yeast inactive, Shiga inhibitor inactive, CHX counter inactive and Pf growth 48h inactive[1.15 µM].
For Cc1ccc(C)c(NC(=O)CSc2nncn2C)c1 the results were Pf growth 96h inconclusive, NS1 function inh inactive, SARS PLpro yeast inactive, Shiga inhibitor inactive, CHX counter inactive and Pf growth 48h inactive.
COc1ccc(N=Nc2c(O)[nH]c(=S)[nH]c2=O)cc1 was read as Pf growth 96h inactive, SARS PLpro yeast inactive, Shiga inhibitor 110.3, CHX counter 31.1 and Pf growth 48h inactive.
`COc1ccc(-c2nc(SCc3ccccc3)n(C(=O)c3ccco3)n2)cc1` gave Pf growth 96h inactive, NS1 function inh inactive, SARS PLpro yeast inactive, Shiga inhibitor inactive, CHX counter 26.1 and Pf growth 48h inactive.
Screening COc1ccc(NC(=O)NC23CC4(C)CC(C)(CC(C)(C4)C2)C3)cc1 returned Pf growth 96h inactive, NS1 function inh inactive, SARS PLpro yeast inactive, Shiga inhibitor inactive, CHX counter inactive and Pf growth 48h inconclusive.
`CCOc1ccc2nc(NS(C)(=O)=O)sc2c1` gave NS1 function inh inactive, SARS PLpro yeast inactive, Shiga inhibitor inactive, CHX counter inactive and Pf growth 48h inactive.
For Cc1cc(OCC(=O)Nc2ccc(CN3CCCCC3)cc2)ccc1Cl the results were Pf growth 96h inactive, NS1 function inh inactive, SARS PLpro yeast inactive, Shiga inhibitor inactive, CHX counter inactive and Pf growth 48h inconclusive.
O=C(O)CCN1C(=O)C2C3C=CC(C2C1=O)C1C(=O)N(CCC(=O)O)C(=O)C31 (stereo not drawn) was read as Pf growth 96h inactive, NS1 function inh inactive, SARS PLpro yeast inactive, Shiga inhibitor inactive, CHX counter inactive and Pf growth 48h inactive.
`Cc1cc(C(=O)COC(=O)c2cc(O)c3ccccc3c2O)c(C)n1CC1CCCO1` (stereo not drawn) gave Pf growth 96h inconclusive, SARS PLpro yeast inactive, Shiga inhibitor inactive, CHX counter 14.4 and Pf growth 48h inconclusive.
CSC1=NSC2=NC(=O)/C(=C\c3ccc(OC(=O)c4ccco4)cc3)C(=N)N12 was read as Pf growth 96h inactive, NS1 function inh inactive, SARS PLpro yeast inactive, Shiga inhibitor 34, CHX counter 19 and Pf growth 48h inactive.
Screening Cc1ccc(C)c(CSc2nc3ccncc3n2CC(=O)Nc2ccc(C)c(C)c2)c1 returned Pf growth 96h inactive, NS1 function inh inactive, SARS PLpro yeast inactive, Shiga inhibitor inactive, CHX counter inactive and Pf growth 48h inconclusive.
CN(C(=O)COC(=O)c1cc2ccccc2oc1=O)C1CCCCC1 was read as SARS PLpro yeast inactive.
O=C(COc1ccc2ccccc2c1)N1CCCC1 was read as Pf growth 96h inactive, NS1 function inh inactive, SARS PLpro yeast inactive, Shiga inhibitor 79, CHX counter 40 and Pf growth 48h inactive.
For COc1ccc(S(=O)(=O)N2CCOC23CCN(S(=O)(=O)c2c(C)cc(C)cc2C)CC3)cc1 the results were Pf growth 96h inconclusive, SARS PLpro yeast inactive and Pf growth 48h inconclusive.
Screening Cc1ccc(-n2ncc3c(NCCCN4CCOCC4)ncnc32)c(C)c1 returned Pf growth 96h inactive, NS1 function inh inactive, SARS PLpro yeast inactive, Shiga inhibitor inactive and CHX counter inactive.
`CCCCOC(=O)c1ccc(NC(=O)c2c(Cl)ccc(Cl)c2OC)cc1` gave Pf growth 96h 5.2µM, NS1 function inh inactive, SARS PLpro yeast inactive, Shiga inhibitor inactive, CHX counter inactive and Pf growth 48h inactive.
Screening CCOC(=O)CNC(=O)N1CCCC(CCC(=O)NCc2ccc(F)c(F)c2)C1 (stereo not drawn) returned Pf growth 96h inactive, NS1 function inh inactive, SARS PLpro yeast inactive, Shiga inhibitor inactive, CHX counter inactive and Pf growth 48h inactive.
CC(C)(C)NC(=O)CN(C(=O)CS(=O)CC(=O)Nc1ccc(F)cc1)c1ccc2c(c1)OCCO2 (stereo not drawn) was read as Pf growth 96h inactive, SARS PLpro yeast inactive, Shiga inhibitor inactive, CHX counter inactive and Pf growth 48h inactive.
CSC1=C(C#N)C(c2ccccc2Cl)C2=C(N1)c1ccccc1C2=O (stereo not drawn) was read as Pf growth 96h inconclusive, NS1 function inh inactive, SARS PLpro yeast inactive, Shiga inhibitor inactive, CHX counter inactive and Pf growth 48h inactive.
For O=C(O)CSc1ncccc1[N+](=O)[O-] the results were NS1 function inh inactive.

Compound activity deposited in PubChem by National Center for Advancing Translational Sciences (NCATS).
